From PubChem BioAssay
Sampled rows, rich in hits. Any-hit rate of the full collection: about 2.1%.
FUS yeast rescue: suppressors of FUS proteinopathy in yeast. S. cerevisiae FUS-expressing, growth rescue, OD600, 24 h. Potency, µM (top dose mostly 76.6 µM), hits mostly activators. hit rate 0.24% among 390,000. AID 1347120;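 also: plate controls were DMSO vehicle for no effect and reference control for full effect; nearly all actives have a fitted effect of over 55% in size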
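Read-out: OD at 600 nm after 24hr at 30C, reporting rescue of FUS-induced yeast toxicity. Cells at OD 0.005 in galactose (2%) minimal medium; compounds tested in a dilution series; CP55940 titration from 92uM final as control.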
Abeta rescue: compounds reversing amyloid beta toxicity in yeast; yeast expressing A-beta42, growth rescue, OD600, 48 h; response scale: 0% DMSO, 100% iron-clioquinol control; Potency, µM (top dose mostly 46.1 µM), usual class: activators; hit rate 0.063% among 410,000; also: nearly all actives have a fitted effect of over 55% in size
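Yeast growth medium received pinned compounds, then yeast cells expressing toxic A-beta were added; plates incubated at 30 C for 48 hr. Growth read as absorbance at 600 nm, normalized to DMSO and equimolar FeCl3 plus clioquinol controls.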
TDP43 rescue: rescues yeast growth from TDP-43 toxicity; TDP-43 expressing yeast growth rescue, BacTiter-Glo, 24 h; Potency, µM (series often up to 46.1 µM), inactives show at the top dose growth rescue (activation), usual class: activators; hit rate 1.8% among 410,000; AID 652104; also: % of control where 0% means no effect; nearly all actives have a fitted effect of over 50% in size
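Readout is BacTiter-Glo luminescence of cell growth, so inhibitors register as activators. TDP-43-expressing yeast at OD600=0.02 in galactose medium, after raffinose pregrowth to mid-log, were incubated with compound for 24 hr at 30 deg C.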
aSyn rescue: rescues yeast growth from alpha-synuclein toxicity | Yeast expressing alpha-synuclein, growth rescue, BacTiter-Glo, 24 h | Potency, µM (doses to about 46.1 µM), for the others: at the top dose growth rescue (activation), actives largely listed as activators | hit rate 0.14% among 370,000 | AID 652106; also: % of control where 0% means no effect; nearly all actives have a fitted effect of over 65% in size
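Galactose-induced alpha-syn yeast (OD600=0.02, raffinose-pregrown) + pinned cpd, 24 hr, 30 deg C; growth by BacTiter-Glo luminescence. Growth restoration scores as activation.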
An asterisk follows results filed as active; [ ] = another dose, or the depositor's remark. Calls follow the shape of the dose curve; as a rule, active = well fitted curve in the direction sought with a large enough effect; inconclusive = small, poorly fitted or top-dose-only effect, or another doubt; inactive = no such curve, though single readings can be large; an effect the other way counts as inactive or inconclusive. Potency is read from the fitted curve at half-maximal effect.

What do the screens show for `COc1ccc(OC)c(CCNC(=O)c2nn(C)c3c2CSc2ccccc2-3)c1`?
FUS yeast rescue: inactive; Abeta rescue: inactive; TDP43 rescue: 22µM*

Results for Cc1ccc(-c2nc3cccnc3o2)cc1NC(=O)COc1ccc(C(C)(C)C)cc1 ?
FUS yeast rescue: 32µM*; Abeta rescue: inactive; TDP43 rescue: inconclusive; aSyn rescue: -11%

How did COc1cc2c(cc1OC)/C(=C/C(=O)c1ccccc1F)NCC2 do in these assays?
FUS yeast rescue: inactive; Abeta rescue: inactive; TDP43 rescue: 10%; aSyn rescue: 9%

Results for O=[N+]([O-])c1nn(-c2ccc3c(c2)OCCO3)n(O)c1=NC1CCCCCC1 ?
FUS yeast rescue: inactive; Abeta rescue: inactive; TDP43 rescue: 16µM*; aSyn rescue: 3%

Results for CCn1c(SCC(=O)Nc2ccc3c(c2)c2ccccc2n3CC)nnc1-c1ccco1 ?
FUS yeast rescue: 25µM*; Abeta rescue: inactive; TDP43 rescue: 20%; aSyn rescue: -11%

How did COc1ccc(OCc2nc3ccccc3n2C(C)c2ccccc2)cc1 (stereo not given) do in these assays?
FUS yeast rescue: inactive; Abeta rescue: inconclusive; TDP43 rescue: 13µM*

How did CCCCc1ccc(S(=O)(=O)NC(=O)C2(C)CCN2C(=O)CCc2cccs2)cc1 (stereo not given) do in these assays?
FUS yeast rescue: inactive; Abeta rescue: inactive; TDP43 rescue: 35µM*; aSyn rescue: 1%

Results for CCc1ccc(-c2csc(NC(=O)C3=COCCO3)n2)cc1 ?
FUS yeast rescue: inactive; Abeta rescue: inactive; TDP43 rescue: 18µM*; aSyn rescue: 7%[1.84 µM]

How did CCOc1cc(CNC(=O)Cn2ncn3c(cc4cc(F)ccc43)c2=O)cc(OCC)c1OCC do in these assays?
FUS yeast rescue: inactive; Abeta rescue: inactive; TDP43 rescue: 19%

How did Cc1ccc(NC(=O)c2cccc3c2-c2ccccc2C3=O)c(C)c1 do in these assays?
FUS yeast rescue: inactive

What do the screens show for `O=C(NCc1ccco1)c1ccc(Oc2ccccc2)cc1`?
FUS yeast rescue: inactive; Abeta rescue: inactive; TDP43 rescue: 20µM*; aSyn rescue: 0%

How did Cc1onc(C(=O)Nc2cccc(C(F)(F)F)c2)c1[N+](=O)[O-] do in these assays?
FUS yeast rescue: inactive; Abeta rescue: inactive; TDP43 rescue: 13µM*; aSyn rescue: -13%

Results for COc1ccc(-n2c(C)nc3sc4c(c3c2=O)CCC4)cc1 ?
FUS yeast rescue: inactive; Abeta rescue: inactive; TDP43 rescue: 13µM*; aSyn rescue: 7%

Results for COc1ccc(Cl)cc1N(C)c1nc(N2CCN(S(=O)(=O)c3ccc(C)cc3)CC2)c2ccccc2n1 ?
aSyn rescue: 0%

How did O=C(Nc1cccc(NC(=O)c2ccc(-c3ccc(Br)cc3)o2)c1)c1ccccc1 do in these assays?
FUS yeast rescue: inactive; Abeta rescue: inactive; TDP43 rescue: -6%; aSyn rescue: 1%

Results for Cc1ccc(-n2ncc3c(NC4CCCCC4)ncnc32)cc1 ?
FUS yeast rescue: inactive; Abeta rescue: inactive; TDP43 rescue: 23%

What do the screens show for `CCCOc1ccc(N/C=C/C(=O)c2ccc(OC)c(OC)c2)cc1`?
FUS yeast rescue: inactive; Abeta rescue: inactive; TDP43 rescue: 6%; aSyn rescue: 16%

How did Cc1ccc(S(=O)(=O)NCCNc2ccc([N+](=O)[O-])cc2)cc1 do in these assays?
FUS yeast rescue: inactive; Abeta rescue: inactive; TDP43 rescue: 26%; aSyn rescue: 12%

How did CCc1ccc2[nH]c(=O)c(CN(Cc3cccs3)Cc3nnnn3Cc3ccccc3)cc2c1 do in these assays?
aSyn rescue: 1%

What do the screens show for `CC1(C(=O)Nc2ccc3c(c2)OCCO3)CN(S(C)(=O)=O)CC(=O)N1Cc1cccc(C(F)(F)F)c1` (stereo not given)?
FUS yeast rescue: inactive; Abeta rescue: inactive; TDP43 rescue: 22µM*; aSyn rescue: 13%

How did O=C(O)C=C1CCN(c2ncc(C(F)(F)F)cc2Cl)CC1 do in these assays?
FUS yeast rescue: inactive; Abeta rescue: inactive; TDP43 rescue: 13µM*; aSyn rescue: 13%

What do the screens show for `O=C(Nc1ncc2c(n1)-c1ccccc1CC2)c1ccccc1`?
FUS yeast rescue: inactive; Abeta rescue: inactive; TDP43 rescue: 13µM*; aSyn rescue: -1%

Results for COc1cc(C(O)c2nc(-c3ccc(F)cc3OC)cs2)ccc1F (stereo not given) ?
FUS yeast rescue: inactive; Abeta rescue: inactive; TDP43 rescue: 25µM*; aSyn rescue: inconclusive

How did Clc1ccc(-n2nnnc2Sc2ncnc3sccc23)cc1 do in these assays?
FUS yeast rescue: inactive; Abeta rescue: inactive; TDP43 rescue: 10µM*; aSyn rescue: -48%

What do the screens show for `O=C(O)C1C2C=CC(C2)C1C(=O)NCc1ccc2c(c1)OCO2` (stereo not given)?
FUS yeast rescue: inactive; Abeta rescue: inactive; TDP43 rescue: 2%; aSyn rescue: 3%

Results for Cc1ccc(C(=O)N/C(=C/c2cn(-c3ccccc3)nc2-c2ccccc2)C(=O)O)cc1 ?
FUS yeast rescue: inactive; Abeta rescue: inactive; TDP43 rescue: 10%; aSyn rescue: -1%

What do the screens show for `O=C(C(=O)N1CCC(c2ccccc2)CC1)c1cccc([N+](=O)[O-])c1`?
FUS yeast rescue: inactive; Abeta rescue: inactive; TDP43 rescue: inconclusive; aSyn rescue: inconclusive

How did CC(C)C[C@H](NC(=O)OC(C)(C)C)c1nnc(SCC(=O)Nc2ccc(Br)cc2)o1 do in these assays?
FUS yeast rescue: inactive; Abeta rescue: inactive; TDP43 rescue: 0.32µM*; aSyn rescue: -1%

What do the screens show for `O=C(CS(=O)(=O)c1nc(-c2ccc(Cl)cc2)cn1-c1ccccc1)Nc1cccc(Cl)c1`?
FUS yeast rescue: inconclusive; Abeta rescue: inactive; TDP43 rescue: inconclusive

Results for COc1ccccc1-c1nnc(C2CCN(C(=O)c3cccc(Cl)c3)CC2)o1 ?
FUS yeast rescue: inactive; Abeta rescue: inactive; TDP43 rescue: 20µM*

What do the screens show for `COc1ccc(/C=C/c2nnc(NC(=O)COc3ccc(Cl)cc3)s2)cc1`?
aSyn rescue: 11%

Results for CC1CCCCC1NC(=S)Nc1ccc(SC(F)F)cc1 (stereo not given) ?
FUS yeast rescue: inactive; Abeta rescue: inconclusive; TDP43 rescue: 20µM*; aSyn rescue: -29%

How did CC1(C(=O)NS(=O)(=O)c2ccc(Cl)cc2)CCN1C(=O)C1(c2ccccc2)CCCC1 (stereo not given) do in these assays?
FUS yeast rescue: inactive; Abeta rescue: inactive; TDP43 rescue: 14µM*; aSyn rescue: -10%

What do the screens show for `Cc1ccc(CN2CCCCC(NC(=O)c3cccc([N+](=O)[O-])c3)C2=O)cc1` (stereo not given)?
FUS yeast rescue: inactive

Results for COc1cc(F)ccc1-c1csc(C(O)c2ccc(F)cc2)n1 (stereo not given) ?
FUS yeast rescue: inactive; Abeta rescue: inconclusive; TDP43 rescue: inconclusive; aSyn rescue: 0%

What do the screens show for `Cc1ccc(NC(=O)C(C)c2ccc([N+](=O)[O-])cc2)cc1Cl` (stereo not given)?
FUS yeast rescue: inactive; Abeta rescue: inconclusive; TDP43 rescue: 11µM*; aSyn rescue: 2%

How did NC(=O)N/N=C/C=C/c1ccccc1 do in these assays?
FUS yeast rescue: inactive; Abeta rescue: inactive; TDP43 rescue: 4µM*; aSyn rescue: -19%

How did O=C(CSc1nnnn1-c1cccc2c1CCCC2)N1CCCC1 do in these assays?
FUS yeast rescue: inactive; Abeta rescue: inactive; TDP43 rescue: 20µM*; aSyn rescue: 3%
